Source: PubChem BioAssay
Shown are actives, neighbours in structure and some others; about 12% of the full set was active somewhere.
ROMK mod – modulates human ROMK potassium channel activity. 130,000 compounds, 2% hits. Tet-inducible ROMK, thallium flux fluorescence; actives lie on both sides. B-score at 10 µM;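 active = signal ratio slope over the read window, or its plate-corrected B-score, at least 3 SD from the plate mean, either direction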;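 also: B-score of the F/F0 ratio slope over 7 to 12 s after thallium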
Target sequence (P48048 whole entry, looked up): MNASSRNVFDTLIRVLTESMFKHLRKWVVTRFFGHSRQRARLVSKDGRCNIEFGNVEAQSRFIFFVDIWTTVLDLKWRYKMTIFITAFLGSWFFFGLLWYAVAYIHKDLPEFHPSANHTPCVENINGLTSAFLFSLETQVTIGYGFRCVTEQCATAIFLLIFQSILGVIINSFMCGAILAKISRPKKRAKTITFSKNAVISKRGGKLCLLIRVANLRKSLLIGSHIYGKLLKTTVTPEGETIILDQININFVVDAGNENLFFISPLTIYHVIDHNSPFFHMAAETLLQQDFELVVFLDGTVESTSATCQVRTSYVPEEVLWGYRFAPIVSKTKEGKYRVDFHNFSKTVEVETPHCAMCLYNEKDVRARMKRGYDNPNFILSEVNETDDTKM
WT yeast gro inh – growth inhibition of WT yeast, mitochondrial fusion screen | 190,000 compounds, 2.1% hits | AID 1362 | inhibition, % at 10 µM | mitochondrial fusion phenotypic screen, WT strain; in the data active = inhibition above about 58%; tested in S. cerevisiae
Calpain2 inh – calpain II (pig) inhibition. purified calpain II, fluorogenic peptide substrate, 30 min. inhibition, % at 16 µM. 220,000 compounds, 0.37% hits. AID 1236;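 active = inhibition above about 50%, limit read from the data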
Cl transport mod – KCC2 (human) Cl- transport modulation | KCC2 cells, thallium flux FluoZin-2 fluorescence | B-score of Tl+ flux slope (higher = more flux/activation; lower = inhibition) at 10 µM | Q9H2X9 | 190,000 compounds, 2.2% hits | AID 1456;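 active = thallium flux slope and its plate-corrected score both differing from the plate sample mean at a set confidence after two filtering rounds, in either direction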;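 also: slope of fluorescence scaled to starting intensity during 10 to 20 s after thallium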
Lmaj promast – reduces viability of Leishmania major promastigotes. resazurin fluorescence viability. inhibition, % at 10 µM. 200,000 compounds, 9% hits; in the data active = inhibition above about 50%;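 also: promastigotes grown with compound for 44 hours at 28 °C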
An asterisk follows results filed as active; i = inactive; nt = no result shown.

SMILES	ROMK mod	WT yeast gro inh	Calpain2 inh	Cl transport mod	Lmaj promast
CC(CC(=O)Nc1ccc(Cl)c([N+](=O)[O-])c1)c1ccccc1 (stereo not given)	-1.4	80*	31	-0.46	12
CC(CO)(CO)NCc1ccc(-c2ccccc2)cc1	nt	9	19	0.48	44
O=C(/C=C/c1ccccc1)/C=C/c1ccccc1	-0.12	57	10	-0.38	100*
CCOC(=O)c1ccccc1-c1csc(NS(=O)(=O)c2ccc(Cl)cc2)n1	nt	18	-44	-3.8	-9
O=C(CN1CCN(Cc2ccc3c(c2)OCO3)CC1)Nc1ccc2c(c1)OCCO2	0.39	8	-5	-1.4	91*
COc1ccc(-c2n[nH]c3c2C(c2ccc(OC)c(OC)c2)N(c2ccccc2)C3=O)cc1 (stereo not given)	0.34	-6	-82	-1.3	97*
OCCNCCSc1ccc(Cl)cc1	nt	3	-5	-0.1	0
CCc1ccccc1NC(=S)N(CCCN1CCOCC1)Cc1ccccn1	0.0062	12	12	0.039	-2
O=c1c2ccccc2ncn1-c1ccc(Cl)cc1Cl	nt	nt	-5	-0.43	nt
C/C(=N\N1C(=O)c2ccccc2NC1c1ccco1)c1ccccc1O (stereo not given)	0.1	-5	9	-2.7	90*
COc1ccc(CN2CCN(Cc3csc(C(C)=O)c3)CC2CCO)c(C)c1C (stereo not given)	-0.92	6	-28	0.52	86*
O=S(=O)(c1ccc(OCC(O)CN2CCN(c3ccccc3)CC2)cc1)N1CCOCC1 (stereo not given)	0.41	-3	-21	nt	-1
Oc1cc2c(cc1C(c1ccc(Br)cc1)N1CCCC1)OCO2 (stereo not given)	-1.4	21	-23	0.49	73*
CC1CCCCN1CC(=O)Nc1ccc(N2CCCCCC2)cc1 (stereo not given)	-0.17	-3	32	-0.4	25
COCCNC(=S)NCCc1ccc(Cl)cc1Cl	0.041	70*	4	1.1	-2
COCCN(C(=O)CSc1nnc(C)n1Cc1ccccc1)c1c(N)n(CC(C)C)c(=O)[nH]c1=O	0.22	6	30	-0.18	4
CN(C)N1C(=O)CC(N2CCCCC2)C1=O (stereo not given)	0.6	0	-25	0.17	-2
Fc1ccc(Nc2nc(N/N=C/c3ccco3)nc(N3CCCCC3)n2)cc1	-1.6	82*	-58	-0.0088	83*
N#CC(c1ccccn1)c1ncc(C(F)(F)F)cc1Cl (stereo not given)	0.57	1	24	0.25	-1
OC(COc1ccc2c(c1)OCO2)CN1CCN(c2ccc(F)cc2)CC1 (stereo not given)	-1.2	4	17	-1.5	53*
COc1ccccc1C(=O)N1CCN(Cc2nc3cc([N+](=O)[O-])ccc3n2C)CC1	-0.43	3	25	0.36	4
C/C(=C\C(=S)Nc1ccccc1)Nc1ccc2ccccc2c1	0.023	62*	-24	0.47	10
COCc1nc2ccccc2n1Cc1ccccc1	-1.1	15	34	nt	2
OCC(O)CSc1nc(-c2ccccc2)nc2c1CCC2 (stereo not given)	nt	-2	-19	0.89	-1
Cc1occc1-c1nnc(SCC(=O)Nc2ccccc2)n1C(C)c1ccccc1 (stereo not given)	-0.2	13	-2	-0.71	36
SMILES	ROMK mod	WT yeast gro inh	Calpain2 inh	Cl transport mod	Lmaj promast
O=C(CSc1n[nH]c(=O)[nH]c1=O)N/N=C/c1ccccc1O	nt	-6	-25	-0.025	100*
CCOc1ccccc1NC(=S)N1CCN(c2nc(-c3ccc(F)cc3)cs2)CC1	-0.75	25	-35	-0.91	90*
COc1ccc(OCCC(=O)N2CCCCC2)cc1	nt	88*	5	nt	0
CCOC(=O)N1CCC(N2C(=O)c3ccccc3C2Nc2ccc(Cl)cn2)CC1 (stereo not given)	nt	-9	-25	-0.065	8
O=C(C(=O)N1CCN(c2ccccc2F)CC1)c1c[nH]c2ccccc12	-0.44	-1	12	-1.6	-5
COc1cc(/C=C2\CC/C(=C\c3cc(OC)c(O)c(OC)c3)C2=O)cc(OC)c1O	-1.8	-9	-55	-2.9	58*
O=C(CNC(=O)c1cccc(OC(F)F)c1)OCn1nnc2ccccc2c1=O	0.14	14	-26	-0.81	-4
COc1ccc(C2N(S(=O)(=O)c3ccc(C)cc3)CCN2S(=O)(=O)c2ccc(C)cc2)cc1	1.2	9	5	0.15	66*
CCOc1ccc(CCN2C(=O)C3C4C=CC(C4)C3C2=O)cc1OCC (stereo not given)	nt	4	8	-0.0018	-5
Cc1cc(NCCCN2CCOCC2)n2nc(C)c(-c3ccc(F)cc3)c2n1	nt	21	-56	0.45	91*
C#CCNC(=O)C1=C[C@H](c2ccc3c(c2)OCO3)[C@@H](CCCO)[C@H](OCC)O1	nt	-20	-9	-0.19	-11
CN(C)S(=O)(=O)c1ccc(N2CCCC2)c(C(=O)Nc2nc(-c3cc(F)ccc3F)cs2)c1	nt	15	-10	-2.3	84*
Clc1cccc(CN2CCN(Cc3nc(CCc4ccccc4)no3)CC2)c1	-1.2	4	5	nt	64*
CC1=C(C(=O)OCC2CCCO2)C(c2ccccc2)NC(=O)N1 (stereo not given)	-1	13	-7	nt	-3
Cc1cc(C(=O)COC(=O)c2ccc[nH]c2=O)c(C)n1-c1ccc(F)cc1	0.091	-5	29	0.39	69*
CCCn1c(SCC(=O)N2CCCc3ccccc32)nc2c1c(=O)n(C)c(=O)n2C	nt	nt	nt	1.2	2
COc1ccc(CN(CCC#N)C(=S)NC(=O)c2ccccc2)cc1	0.45	-7	2	17*	60*
Cc1ccsc1CN1CC(=O)N(c2c(C)cccc2C)C1=S	-0.041	27	-12	-0.91	53*
CCCS(=O)(=O)N1CCC(C(=O)NCCN(C)Cc2ccccc2)CC1	-0.47	8	4	nt	61*
CCCc1ccc(-c2cc(C(=O)NC3=NCCS3)c3ccccc3n2)cc1	nt	80*	7	0.43	6
CCOc1cc(CO)cc(Br)c1OCC(=O)Nc1ccccc1C	-1.4	1	8	0.085	6
CCCCC(=O)Nc1nc(C)c(-c2csc(Nc3ccccc3OC)n2)s1	nt	13	-34	-0.37	95*
COc1ccc(C)cc1S(=O)(=O)N(CC(=O)O)c1ccc(F)cc1	nt	21	-14	0.56	-2
CC(C(=O)NC(C)(C)C)N1C(=O)c2cccc3cccc(c23)C1=O (stereo not given)	-0.47	-4	-37	0.32	8
CN(C)/C=C/C(=O)c1cc(F)cc(C(F)(F)F)c1	1.7	-9	-3	-0.29	-1
Cc1cccc(N(C(=O)CCC(=O)Nc2nccs2)C(C(=O)NC(C)(C)C)c2ccc(O)cc2)c1 (stereo not given)	-0.7	-8	-21	-0.39	-5
O=C(COc1ccc(Br)cc1)c1ccc2c(c1)CCCC2	nt	22	0	-5.1e-05	-6
CN(c1ccccc1)c1nc(-n2ccnc2)nc(-n2ccnc2)n1	-1.2	36	1	-1.8	6
O=C(CSc1nnc(-c2ccncc2)n1CCc1ccccc1)N1CCCC1	nt	nt	-2	1.8	nt
COc1ccc2nc(/C=N/NC(=O)CCNC(=O)OC(C)(C)C)ccc2c1	1.6	nt	-295	-0.53	nt
